Assay [1] can be described thus: growth inhibition of DIPG glioma cells, dose response, cell-based, SU-DIPG-XIII, MIPE5.0, CellTiter-Glo, qHTS (AID 1347064; cut-off not given, nearly all actives have AC50 up to about 23 µM). As to conditions: SU-DIPG-XIII viability, CellTiter-Glo ATP luminescence. In general terms: In ATP-based viability assays light output follows the ATP content of the culture.
Assay [2] can be described thus: viability loss in pontine glioma line – cell-based, SU-DIPG-XXV, MIPE5.0, CellTiter-Glo, qHTS, dose response (AID 1347065; cut-off not given, nearly all actives have AC50 up to about 26 µM;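 further: cells exposed to compound for 48 hours before ATP readout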). As to conditions: CellTiter-Glo ATP luminescence.
Assay [3] is described as follows: modifiers of HSF1 nuclear foci, imaging, Selleck Cancer Library (AID 1347162; in the data active means plate-normalised HSF1 focus index below about 0.46). As to conditions: human cells, at 10 µM; SSMD: measured here: HSF1 foci SSMD mean; cell count: measured here: cell number; plate-normalised HSF1 focus index: stronger effect = lower value.
Assay [4] can be described thus: CRL2098 osteosarcoma cell growth inhibition, synergistic combos for chromothripsis tumors, BGB or cisplatin IC20 combos (AID 1671454).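 Further: cells exposed for 96 h before readout; 0% = vehicle DMSO and 100% = killing by high DMSO.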 As to conditions: CRL2098 osteosarcoma cells, drug combinations, stronger effect = higher value.
Assay [5] is described as follows: HD-MB03 medulloblastoma cell growth inhibition, synergistic combos for chromothripsis tumors, BGB or cisplatin IC20 combos (AID 1671455; in the data active means inhibition above about 83%;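 further: 0% = vehicle DMSO and 100% = high DMSO as cytotoxic control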). The conditions noted are these: HD-MB03 medulloblastoma cells, stronger effect = higher value.
Assay [6] in a line: UWB1.289 ovarian carcinoma cell growth inhibition, synergistic combos for chromothripsis tumors, BGB or cisplatin combos (AID 1671456).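 Further: cells exposed to compound for four days; 0% = vehicle DMSO and 100% = killing by high DMSO.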 As to conditions: UWB1.289 ovarian carcinoma cells, stronger effect = higher value.
A short description of assay [7]: LFS_MB_2R medulloblastoma cell growth inhibition, synergistic combos for chromothripsis tumors, cisplatin combos (AID 1671457).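 Further: cells exposed to compound for four days before readout.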 As to conditions: LFS_MB_2R medulloblastoma cells, stronger effect = higher value.
The nature of assay [8]: UWB1.289_BRCA1 ovarian cancer growth, cell-based, BGB or cisplatin combinations (AID 1671459). The conditions noted are these: UWB1.289 BRCA1 ovarian carcinoma, drug combinations, stronger effect = higher value.
Assay [9] is described as follows: human astrocyte viability loss, single and combined drugs, cytotoxicity control for chromothriptic childhood tumor combination screen, cell-based, BGB or cisplatin IC20 combos (AID 1671460).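 Further: cells exposed to compounds for 96 hours before viability readout; 0% = vehicle and 100% = killing control.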 As to conditions: Human astrocytes, drug combinations, stronger effect = higher value.
The target in assay [10] is ATP-dependent translocase ABCB1 (Homo sapiens) (UniProt P08183). Briefly: MDR1 (ABCB1) efflux transporter inhibition, cell-based (AID 377; in the data active means fluorescence slope change above about 50%). As to conditions: MDR1-expressing cells, fluorescent substrate accumulation slope; stronger effect = higher value; concentration not given here.
Chain of ATP-dependent translocase ABCB1 (Homo sapiens) (P08183 whole entry, looked up): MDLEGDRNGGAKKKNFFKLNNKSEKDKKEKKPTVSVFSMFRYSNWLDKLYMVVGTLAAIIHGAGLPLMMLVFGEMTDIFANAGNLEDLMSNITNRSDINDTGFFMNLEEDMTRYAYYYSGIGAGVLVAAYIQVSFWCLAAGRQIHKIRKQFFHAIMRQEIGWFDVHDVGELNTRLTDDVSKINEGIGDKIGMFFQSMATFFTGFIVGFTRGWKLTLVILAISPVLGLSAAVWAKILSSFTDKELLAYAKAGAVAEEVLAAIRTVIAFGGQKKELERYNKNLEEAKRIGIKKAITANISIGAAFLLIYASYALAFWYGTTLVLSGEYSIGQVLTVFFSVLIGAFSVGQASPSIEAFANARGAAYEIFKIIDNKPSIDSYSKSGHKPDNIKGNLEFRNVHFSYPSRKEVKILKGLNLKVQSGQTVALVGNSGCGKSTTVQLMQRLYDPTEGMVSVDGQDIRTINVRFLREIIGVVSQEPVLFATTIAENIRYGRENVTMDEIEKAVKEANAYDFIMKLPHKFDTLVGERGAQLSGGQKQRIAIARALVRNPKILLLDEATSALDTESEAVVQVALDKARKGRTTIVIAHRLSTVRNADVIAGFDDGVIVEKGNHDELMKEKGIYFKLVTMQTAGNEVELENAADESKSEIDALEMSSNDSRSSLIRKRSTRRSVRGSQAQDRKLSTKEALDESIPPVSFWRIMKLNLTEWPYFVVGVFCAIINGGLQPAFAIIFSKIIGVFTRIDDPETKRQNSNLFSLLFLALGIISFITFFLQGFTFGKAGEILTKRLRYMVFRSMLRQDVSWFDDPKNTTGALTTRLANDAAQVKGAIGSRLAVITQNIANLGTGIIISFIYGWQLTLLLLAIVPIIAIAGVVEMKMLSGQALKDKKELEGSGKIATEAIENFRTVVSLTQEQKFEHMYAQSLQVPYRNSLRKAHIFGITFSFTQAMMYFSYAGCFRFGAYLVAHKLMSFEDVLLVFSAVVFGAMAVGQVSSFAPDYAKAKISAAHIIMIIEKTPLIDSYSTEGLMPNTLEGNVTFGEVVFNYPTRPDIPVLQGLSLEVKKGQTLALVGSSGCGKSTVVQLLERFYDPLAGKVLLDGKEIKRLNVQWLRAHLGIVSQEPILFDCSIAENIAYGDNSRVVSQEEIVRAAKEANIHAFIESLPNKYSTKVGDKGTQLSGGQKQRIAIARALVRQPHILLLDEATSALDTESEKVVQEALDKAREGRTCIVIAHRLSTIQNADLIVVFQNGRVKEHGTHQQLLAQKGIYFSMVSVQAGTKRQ
Assay [11] deals with Neuropilin-2 / VEGF-C interaction (human). The assay is described as follows: inhibitors of NRP2–VEGF-C binding, biochemical, microplate binding format, z-score (AID 743281; call rule not given here). As to conditions: microplate NRP2/VEGF-C binding assay; stronger effect = lower value.
A short description of assay [12]: liver-stage malaria parasite growth inhibition, primary screen, cell-based, HepG2, luciferase luminescence, HepG2 viability (AID 624349; in the data active means parasite load remaining mostly below about 12%, no sharp cut-off; inactive means mostly above about 10%;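 further: 100% = mean of DMSO negative control wells on the same plate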). The conditions noted are these: P. berghei liver stage in HepG2, luciferase luminescence, concentration not given here; parasite load remaining: stronger effect = lower value; viability: measured here: HepG2 viability without parasites.
[13] abbreviates: measured here: combination with BGB at IC20, at 0.5 µM.
Where [14] appears, read: measured here: combination with cisplatin at IC20, at 0.5 µM.
The mark [15] stands for this setting: measured here: combo with BGB at IC20, at 0.5 µM.
Setting [16] is: measured here: combo with cisplatin at IC20, at 0.5 µM.
The mark [17] stands for this setting: measured here: inhibition with BGB combination, at 0.05 µM.
Setting [18] is: measured here: inhibition with cisplatin combination, at 0.05 µM.
Where [19] appears, read: measured here: combination with cisplatin, at 0.5 µM.
[20] abbreviates: measured here: combination with cisplatin, at 5 µM.
The mark [21] stands for this setting: BGB combination, concentration series, at 5 µM.
The mark [22] stands for this setting: cisplatin combination, concentration series, at 5 µM.
Where [23] appears, read: measured here: combo with BGB IC20, at 0.5 µM.
Setting [24] is: measured here: combo with cisplatin IC20, at 0.5 µM.

Each structure is given as a SMILES string. “And” between values parts separate entries of the source, which are not always exact repeats. Equal values may be shown once. Inconclusive results are not listed. The source made the active and inactive calls. Unless noted, no stated cut-off is given here; in the data, active means inhibition above about 80%; inactive means the rest.

As for `O=c1[nH]cc(F)c(=O)[nH]1`, the compound was classed as inactive in assay [1] and in assay [2]. Further, the SSMD in assay [3] was 2.14. The compound also displayed a cell count in [3] of 7020. Also, the plate-normalised HSF1 focus index in assay [3] is 1.12 (inactive). Besides, the inhibition in assay [4] (at 0.5 µM) was -19.9% (inactive); in assay [4] (setting [13]) it was -48.5%; in assay [4] (setting [14]), 13.5%; in assay [5] (at 0.5 µM), -10.4% (inactive); in [5] (setting [15]) it was -12.3%; in assay [5] (setting [16]), -6.42%. Also, the inhibition is 0.81% (inactive) in assay [6] (at 0.5 µM); -23.6% in assay [6] (setting [17]); -10.5% in assay [6] (setting [18]); -13.7% (inactive) in [7] (at 0.5 µM); -7.48% in [7] (setting [19]); -1.94% in [7] (setting [20]). For the same compound, the inhibition in assay [8] (setting [21]) is 2.42%; in assay [8] (at 0.5 µM) it was -7.71% (inactive); in assay [8] (setting [22]) it was 17%; in assay [9] (at 0.5 µM) it was -3.88% (inactive); in assay [9] (setting [23]), 2.98%; in [9] (setting [24]) it was -4.03%.

Regarding `NCc1ccc(S(N)(=O)=O)cc1`, in assay [10], the fluorescence slope change was 164% (active).

Take `COc1cc2nc(N(C)CCCNC(=O)C3CCCO3)nc(N)c2cc1OC` (centres undefined): the z-score in assay [11] was -0.33 (inactive).

`CN(C)CCc1c[nH]c2ccc(C[C@H]3COC(=O)N3)cc12`: in assay [12], the parasite load remaining is 65.6% (inactive) and 76.6% (inactive) and 61% (inactive); the viability is 90.7% and 99.3% and 74.3%. Further, the z-score in [11] is -0.511 (inactive).

Take `Cn1cnc([N+](=O)[O-])c1Sc1ncnc2nc[nH]c12`: the fluorescence slope change in assay [10] was 53.6% (active). The AC50 in assay [2] was 6.61 µM (active). Moreover, the inhibition is -39.2% (inactive) and -50.5% (inactive) in assay [4] (at 0.5 µM); -37.7% and -16.5% in [4] (setting [13]); -43.1% and -68.9% in assay [4] (setting [14]); -1.96% (inactive) and 2.76% (inactive) in assay [5] (at 0.5 µM); -3.82% and 4.08% in assay [5] (setting [15]); -5.61% and 15.3% in assay [5] (setting [16]). Also, the inhibition is 39.3% (inactive) and 42.9% (inactive) in assay [6] (at 0.5 µM); -15.3% and -18.7% in [6] (setting [17]); -7.01% and -1.15% in assay [6] (setting [18]); -16.6% (inactive) and -22.7% (inactive) in assay [7] (at 0.5 µM); -17.1% and -11.6% in [7] (setting [19]); -20.9% and -25.4% in assay [7] (setting [20]). Moreover, the inhibition is 90.9% and 88.9% in [8] (setting [21]); 37.4% (inactive) and 50.2% (inactive) in [8] (at 0.5 µM); 96.5% and 101% in assay [8] (setting [22]); -1.25% (inactive) and 13.6% (inactive) in assay [9] (at 0.5 µM); 5.14% and 24.1% in assay [9] (setting [23]); -7.22% and 6.12% in [9] (setting [24]).

For the compound `CCCCCCNC(=O)n1cc(F)c(=O)[nH]c1=O`, in assay [12], the parasite load remaining is 405% (inactive) and 109% (inactive). Also, the viability in assay [12] is 90% and 80.4%. For the same compound, the z-score in assay [11] was 0.686 (inactive). The inhibition in assay [4] (at 0.5 µM) is -23.4% (inactive) and -30.5% (inactive); in assay [4] (setting [13]), -16.8% and -6.28%; in [4] (setting [14]) it was -120% and -21%; in assay [5] (at 0.5 µM) it was -1.02% (inactive) and -7.18% (inactive); in [5] (setting [15]), -21.9% and -3.96%; in assay [5] (setting [16]) it was 21% and -14.9%. Also, the inhibition in assay [6] (at 0.5 µM) is 5.77% (inactive) and 18.7% (inactive); in assay [6] (setting [17]), -24.4% and -30.3%; in [6] (setting [18]) it was -28.4% and -20.9%; in assay [7] (at 0.5 µM) it was -18.7% (inactive) and -16.7% (inactive); in assay [7] (setting [19]), -15.8% and -16.6%; in [7] (setting [20]) it was -25.7% and -25.2%. The inhibition in [8] (setting [21]) was 34.1% and 35.2%; in assay [8] (at 0.5 µM), 11% (inactive) and 22.4% (inactive); in [8] (setting [22]), 14.4% and 26.3%; in [9] (at 0.5 µM) it was 7.08% (inactive) and 16.2% (inactive); in [9] (setting [23]) it was -8.62% and 3.35%; in assay [9] (setting [24]) it was 18.1% and 20.7%.

Broadly, the inhibition is the change of the read-out against control, counted positive when it falls. A word on the viability: it is a read-out of living cells in per cent, often relative to untreated cells. For orientation: AC50 means the concentration at which the activity in the assay is half-maximal.
